Four molecules from PubChem BioAssay can be followed below.

Where “and” joins values, the source holds several entries; their conditions need not be identical. Equal values may be shown once. Calls of active or inactive are those of the source.

Assay [1] in a line: binders of probe aFSTL3 on microarray, primary screen, stem cell growth factor project, biochemical, small-molecule microarray, fluorescence 635/667 (AID 1064).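 Also: measures binding of the biotinylated anti-FSTL3 antibody to printed compounds.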 To be noted: higher = more signal.
Assay [2] in a line: binders from COS7 lysate, DM2A8 probe, primary screen, torsin A project, cell lysate, small-molecule microarray, fluorescence 635/667 (AID 1065). The note with it: higher = more signal, COS7 lysate expressing mutant human TOR1A.
The nature of assay [3]: binders of probe aFGF2 on microarray, primary screen, stem cell growth factor project, biochemical, small-molecule microarray, fluorescence 635/667 (AID 1067).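 Also: measures binding of biotinylated aFGF2 protein to printed compounds on slides; z-score merges feature fluorescence and signal-to-noise across triplicate slides.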 To be noted: higher = more signal.
Assay [4] can be described thus: binders of probe aFGF10 on microarray, primary screen, stem cell growth factor project, biochemical, small-molecule microarray, fluorescence 635/667 (AID 1071).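 Also: score merges 667 nm spot intensity and signal to noise from triplicate slides.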 To be noted: higher = more signal.
In assay [5] the target is Neurogenic locus notch homolog protein 2 (Homo sapiens) (UniProt Q04721). As to the kind of experiment: Notch2 binders on small-molecule microarrays, primary screen, biochemical, small-molecule microarray, 635 nm fluorescence, stem cell growth factors (AID 1073). To be noted: Notch2 binding, higher = more signal.
The target of assay [6] is Pro-neuregulin-1, membrane-bound isoform (Homo sapiens) (UniProt Q02297). Nature of the assay: NRG1 binders on small-molecule microarrays, primary screen, psychiatric disease protein project, biochemical, small-molecule microarray, fluorescence 635/667 (AID 1075).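 Also: score combines 667 nm spot fluorescence with signal to noise.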 To be noted: NRG1 binding, 635 nm fluorescence, higher = more signal.
For assay [7], the system named is Neuregulin-1 EGF-like domain. Nature of the assay: binders of neuregulin-1 EGF-like domain, primary screen, biochemical, small-molecule microarray, 635 nm fluorescence (AID 1081).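 Also: binding of the protein to compounds printed on small-molecule microarray slides.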 The note with it: small-molecule microarray binding, higher = more signal.
A short description of assay [8]: FRG1 promoter luciferase signal modulators, primary screen, FRG1 inhibition for FSHD, cell-based, C2C12 myotubes, firefly/Renilla luciferase, luminescence (AID 1084). To be noted: higher = more signal, called active from +8 up or from −8 down.
A short description of assay [9]: binders of probe aFST on microarray, primary screen, stem cell growth factor project, biochemical, small-molecule microarray, fluorescence 635/667 (AID 1086).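 Also: score merges 667 nm fluorescence with signal-to-noise of each printed compound spot.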 To be noted: higher = more signal.
Assay [10] in a line: binders of probe aHhip on microarray, primary screen, stem cell growth factor project, biochemical, small-molecule microarray, fluorescence 635/667 (AID 1087).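 Also: score merges spot fluorescence at 667nm with spot signal to noise ratio.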 To be noted: higher = more signal.
Assay [11] relates to PRMT1 (protein arginine N-methyltransferase 1). Nature of the assay: PRMT1 binders on small-molecule microarrays, primary screen, biochemical, small-molecule microarray, 635 nm fluorescence (AID 1088).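 Also: binding of Prmt1 protein to compounds spotted on small-molecule microarray slides.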 To be noted: small-molecule microarray binding, higher = more signal.
Assay [12] in a line: yeast growth modulation, basal conditions, primary screen, YJM789 clinical isolate, OD600, 24 h (AID 1089).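 Also: growth of clinical yeast isolate S. cerevisiae YJM 789 seeded 1000 cells per well; test concentration not given here.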 The note with it: S. cerevisiae YJM789 growth, higher = more signal, called active from +8 up or from −8 down.
A short description of assay [13]: fission yeast growth modulation, primary screen, strain 972, OD600, 24 h, no modulator (AID 1090).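 Also: basal condition with compound alone and no growth modifier present; test concentration not given here.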 The note with it: S. pombe 972 growth, higher = more signal, called active from +8 up or from −8 down.
Assay [14] can be described thus: S. cerevisiae growth modulation with rapamycin, primary screen, strain BY4716, OD600, 96 h (AID 1091). Also: test concentration not given here. To be noted: higher = more signal, called active from +8 up or from −8 down.
The target in assay [15] is Torsin-1A-interacting protein 2 (Homo sapiens) (UniProt Q8NFQ8). As to the kind of experiment: LULL1 binders on small-molecule microarray, primary screen, cell lysate, human LULL1 lysate, 635/667 nm fluorescence (AID 1092).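 Also: probe is lysate of COS7 cells overexpressing human LULL1; score merges per-feature 667 nm fluorescence with signal-to-noise.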 The note with it: hLULL1 lysate binding, 635 nm fluorescence, higher = more signal.
A short description of assay [16]: E. coli growth modulation, two-sided OD650, primary screen, E. coli filamentation project, strain DRC41, 24 h (AID 1093).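 Also: MC1000 strain lacking acrAB efflux and sulA so SOS filamentation is blocked; test concentration not given here.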 To be noted: OD650, 24 h, higher = more signal, called active from +8 up or from −8 down.
Assay [17] can be described thus: small-molecule microarray binders of probe aLefty2, primary screen, biochemical, biotinylated probe, 635/667 nm fluorescence (AID 1094).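 Also: score merges spot fluorescence near 667 nm with spot signal-to-noise ratio.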 To be noted: higher = more signal.
In assay [18] the test system is Noggin (protein binding on small-molecule microarray). Nature of the assay: Noggin binders on small-molecule microarray, primary screen, biochemical, 635/667 nm fluorescence (AID 1095).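 Also: score merges 667 nm feature fluorescence with signal to noise over triplicate slides.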 The note with it: 635 nm fluorescence, higher = more signal.
The target in assay [19] is Neurogenic locus notch homolog protein 3 (Homo sapiens) (UniProt Q9UM47). Nature of the assay: NOTCH3 binders on small-molecule microarray, primary screen, biochemical, 635/667 nm fluorescence (AID 1096). The note with it: NOTCH3 binding, 635 nm fluorescence, higher = more signal.
A short description of assay [20]: small-molecule microarray binders of probe aEGFR, primary screen, biochemical, biotinylated probe, 635/667 nm fluorescence (AID 1097).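 Also: probe is a biotinylated anti-EGFR antibody binding compounds printed on slides; score combines fluorescence near 667 nm and signal to noise of each spot.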 The note with it: higher = more signal.

Sequence of Torsin-1A-interacting protein 2 (Homo sapiens) (Q8NFQ8 whole entry, looked up): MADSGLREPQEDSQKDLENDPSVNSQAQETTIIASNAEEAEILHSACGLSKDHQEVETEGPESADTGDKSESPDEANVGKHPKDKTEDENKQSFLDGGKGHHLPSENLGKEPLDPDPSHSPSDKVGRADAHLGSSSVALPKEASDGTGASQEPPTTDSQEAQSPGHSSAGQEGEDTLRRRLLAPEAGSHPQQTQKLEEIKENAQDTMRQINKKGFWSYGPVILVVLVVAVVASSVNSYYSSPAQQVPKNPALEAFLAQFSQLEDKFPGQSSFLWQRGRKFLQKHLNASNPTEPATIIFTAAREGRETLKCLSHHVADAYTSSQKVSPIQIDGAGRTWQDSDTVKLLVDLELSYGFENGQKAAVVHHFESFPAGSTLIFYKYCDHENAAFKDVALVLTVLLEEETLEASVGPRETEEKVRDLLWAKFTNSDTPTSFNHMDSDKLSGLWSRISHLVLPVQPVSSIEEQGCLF
Sequence of Pro-neuregulin-1, membrane-bound isoform (Homo sapiens) (Q02297 whole entry, looked up, the tested form may be a part, canonical isoform): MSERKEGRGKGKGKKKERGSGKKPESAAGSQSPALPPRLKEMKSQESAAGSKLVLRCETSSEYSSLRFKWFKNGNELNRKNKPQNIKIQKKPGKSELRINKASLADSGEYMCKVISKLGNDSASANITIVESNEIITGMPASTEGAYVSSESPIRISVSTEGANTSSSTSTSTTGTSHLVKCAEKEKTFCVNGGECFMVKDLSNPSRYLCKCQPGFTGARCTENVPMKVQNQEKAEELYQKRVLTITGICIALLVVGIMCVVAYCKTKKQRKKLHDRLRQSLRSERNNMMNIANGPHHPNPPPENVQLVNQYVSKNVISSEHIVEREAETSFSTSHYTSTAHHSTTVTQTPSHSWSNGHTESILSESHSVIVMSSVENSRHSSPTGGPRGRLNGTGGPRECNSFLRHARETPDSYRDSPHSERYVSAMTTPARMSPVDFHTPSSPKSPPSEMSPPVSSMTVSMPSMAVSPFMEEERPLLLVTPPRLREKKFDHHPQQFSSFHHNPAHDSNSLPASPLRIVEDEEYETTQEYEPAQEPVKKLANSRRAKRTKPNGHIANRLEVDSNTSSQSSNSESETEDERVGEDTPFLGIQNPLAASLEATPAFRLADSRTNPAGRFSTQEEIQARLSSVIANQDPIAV
Sequence of Neurogenic locus notch homolog protein 2 (Homo sapiens) (Q04721 whole entry, looked up, canonical isoform): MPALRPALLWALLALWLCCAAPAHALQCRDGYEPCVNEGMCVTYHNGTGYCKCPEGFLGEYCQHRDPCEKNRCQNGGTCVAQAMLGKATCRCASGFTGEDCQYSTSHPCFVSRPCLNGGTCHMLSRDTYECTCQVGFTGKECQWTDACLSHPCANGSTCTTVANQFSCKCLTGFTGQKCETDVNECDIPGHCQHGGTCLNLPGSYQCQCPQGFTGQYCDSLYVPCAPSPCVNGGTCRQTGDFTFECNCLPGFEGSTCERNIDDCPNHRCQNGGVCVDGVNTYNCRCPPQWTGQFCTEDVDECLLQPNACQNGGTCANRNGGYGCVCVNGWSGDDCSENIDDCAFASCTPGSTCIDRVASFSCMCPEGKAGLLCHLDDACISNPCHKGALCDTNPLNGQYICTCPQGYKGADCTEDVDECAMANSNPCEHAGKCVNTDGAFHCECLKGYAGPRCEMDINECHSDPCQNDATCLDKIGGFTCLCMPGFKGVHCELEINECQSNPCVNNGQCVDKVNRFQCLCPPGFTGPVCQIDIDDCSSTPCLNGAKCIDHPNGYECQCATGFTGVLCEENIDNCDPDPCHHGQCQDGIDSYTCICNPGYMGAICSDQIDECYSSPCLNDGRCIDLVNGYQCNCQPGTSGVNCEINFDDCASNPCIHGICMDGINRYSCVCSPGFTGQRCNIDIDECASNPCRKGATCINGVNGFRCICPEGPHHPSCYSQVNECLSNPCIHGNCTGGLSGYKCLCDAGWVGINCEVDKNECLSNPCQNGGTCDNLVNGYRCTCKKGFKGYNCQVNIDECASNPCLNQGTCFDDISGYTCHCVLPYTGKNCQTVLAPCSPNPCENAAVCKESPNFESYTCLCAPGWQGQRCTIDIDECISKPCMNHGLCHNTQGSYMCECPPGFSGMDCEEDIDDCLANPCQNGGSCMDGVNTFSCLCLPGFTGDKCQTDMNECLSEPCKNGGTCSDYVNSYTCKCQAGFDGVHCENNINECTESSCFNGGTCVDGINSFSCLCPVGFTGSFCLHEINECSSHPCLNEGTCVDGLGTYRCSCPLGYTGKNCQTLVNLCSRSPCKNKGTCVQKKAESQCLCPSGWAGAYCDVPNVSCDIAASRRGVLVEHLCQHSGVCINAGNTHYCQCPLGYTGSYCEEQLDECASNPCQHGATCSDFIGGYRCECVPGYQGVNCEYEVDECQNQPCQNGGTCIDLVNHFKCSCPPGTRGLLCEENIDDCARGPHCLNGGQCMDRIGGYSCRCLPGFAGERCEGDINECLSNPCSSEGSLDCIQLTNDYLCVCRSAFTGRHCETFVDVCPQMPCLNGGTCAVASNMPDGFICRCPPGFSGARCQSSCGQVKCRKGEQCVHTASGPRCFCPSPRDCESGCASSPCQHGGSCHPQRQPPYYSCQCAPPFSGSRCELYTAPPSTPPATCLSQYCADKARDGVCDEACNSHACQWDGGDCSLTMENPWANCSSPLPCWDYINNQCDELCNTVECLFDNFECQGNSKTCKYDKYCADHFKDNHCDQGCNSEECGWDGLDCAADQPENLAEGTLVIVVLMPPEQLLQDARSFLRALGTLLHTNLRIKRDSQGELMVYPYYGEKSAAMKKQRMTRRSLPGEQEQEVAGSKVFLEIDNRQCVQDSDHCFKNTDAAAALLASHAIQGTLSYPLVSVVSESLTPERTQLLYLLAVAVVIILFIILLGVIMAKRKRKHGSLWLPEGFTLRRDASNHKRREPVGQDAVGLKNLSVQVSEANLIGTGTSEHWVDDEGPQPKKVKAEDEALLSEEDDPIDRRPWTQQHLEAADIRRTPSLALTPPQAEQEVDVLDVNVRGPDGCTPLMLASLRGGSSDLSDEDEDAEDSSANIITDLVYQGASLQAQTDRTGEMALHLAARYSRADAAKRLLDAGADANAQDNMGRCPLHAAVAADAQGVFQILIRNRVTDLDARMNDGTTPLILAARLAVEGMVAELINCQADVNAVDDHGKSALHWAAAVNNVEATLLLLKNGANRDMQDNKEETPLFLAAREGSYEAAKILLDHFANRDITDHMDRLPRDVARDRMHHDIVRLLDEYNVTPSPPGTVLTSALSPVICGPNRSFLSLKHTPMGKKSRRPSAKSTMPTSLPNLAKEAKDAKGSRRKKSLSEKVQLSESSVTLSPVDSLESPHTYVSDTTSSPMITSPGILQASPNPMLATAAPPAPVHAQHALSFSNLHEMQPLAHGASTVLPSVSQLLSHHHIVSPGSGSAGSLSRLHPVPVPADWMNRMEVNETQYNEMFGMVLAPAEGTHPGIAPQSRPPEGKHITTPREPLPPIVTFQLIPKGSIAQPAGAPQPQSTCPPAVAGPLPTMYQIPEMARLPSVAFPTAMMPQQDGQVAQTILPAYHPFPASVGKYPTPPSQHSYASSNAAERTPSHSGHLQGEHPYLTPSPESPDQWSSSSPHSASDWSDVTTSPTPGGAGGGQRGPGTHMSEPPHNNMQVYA

Regarding `C=CCN(CCCC)C(=O)C1N(CCCCCCO)C(=O)C2C(C(=O)O)C3C=CC21O3` (stereo not given), the composite z-score in assay [1] is 1.42 and 1.34; in assay [2], -0.0373 and -0.98; in [3], -0.153 and -0.112; in [4] it was -0.0134 and -0.092; in assay [5], -2.57 and -2.12; in assay [6], -0.506 and 0.0117. Also, the composite z-score in [7] was 0.796 and 1.46; in assay [9], -1.41 and -0.957; in assay [10], -0.383 and -0.204; in [11] it was -0.448 and -0.52; in [15] it was -0.179 and 2.36; in assay [17] it was 0.0397 and -0.0936. Besides, the composite z-score in assay [18] was -3.5 and -2.6; in assay [19] it was -1.8 and -1.2; in assay [20], -0.485 and -0.356. Moreover, the z-score is 0.591 (inactive) and 0.91 (inactive) in [8]; 0.0812 (inactive) and -0.104 (inactive) in assay [12]; 0.496 (inactive) and -0.0666 (inactive) in assay [13]; -0.282 (inactive) and -0.642 (inactive) in assay [14]; -0.909 (inactive) and -0.855 (inactive) in assay [16].
In the case of `CCN1C(=O)[C@H]2[C@H]3[C@H](O)[C@H](O)CC(=NOC)[C@@H]3CC[C@H]2C1=O`, the composite z-score in assay [1] was 0.206; in [2] it was -0.604; in assay [3], -0.1; in assay [4], 0.369; in [5], -0.422; in assay [6], -0.319. Moreover, the composite z-score in assay [7] was -0.817; in assay [9] it was -0.221; in [10], 0.0024; in assay [11] it was -1.1; in assay [15] it was -0.27; in [17], -0.0192. In addition, the composite z-score in assay [18] is 0.178; in assay [19], -0.065; in [20], -0.0581. Besides, the z-score was -0.898 (inactive) in assay [8]; -0.285 (inactive) in [12]; -1.9 (inactive) in [13]; -0.495 (inactive) in assay [14]; 0.525 (inactive) in assay [16].
Consider `C=CCN(Cc1ccccc1)C(=O)C1N(CCCCCCO)C(=O)C2C(C(=O)O)C3C=CC21O3` (stereo not given), for which the composite z-score in assay [1] is 1.09 and 1.2; in [2] it was -1.16 and -1.37; in assay [3], -0.236 and -0.323; in [4], -1.2 and -1.78; in [5], -1.18 and -1.23; in assay [6], 0.614 and 0.705. Besides, the composite z-score in assay [7] is 1.41 and 1.4; in assay [9], -0.841 and -0.708; in assay [10], -0.5 and -0.204; in assay [11] it was -0.487 and -1.4; in [15] it was 1.83 and 1.79; in assay [17] it was -0.0265 and 0.0515. In addition, the composite z-score in assay [18] was -1.9 and -1.38; in [19], -1.59 and -0.439; in assay [20] it was -0.322 and -0.246. The z-score in assay [8] is 0.639 (inactive) and -0.331 (inactive); in [12] it was 0.101 (inactive) and -1.39 (inactive); in assay [13], 0.624 (inactive) and -0.642 (inactive); in assay [14] it was -0.889 (inactive) and -1.51 (inactive); in assay [16], -0.142 (inactive) and 1.19 (inactive).
`COC(=O)C1=C(C)N(Cc2ccccc2)[C@]23O[C@](C(=O)OC)(C(=O)N2[C@@H]1c1ccccc1)[C@@H](C(=O)OC)[C@H]3C(=O)OC`: the composite z-score was 0.202 and -0.441 in assay [1]; -0.295 and -0.1 in [2]; -0.112 and -0.0712 in [3]; -0.204 and 0.255 in [4]; -0.481 and 0.25 in [5]; 0.943 and -0.386 in [6]. Moreover, the composite z-score in assay [7] was 0.393 and 0.208; in assay [9] it was -0.243 and -0.0583; in assay [10], -0.137 and -0.189; in [11], -0.584 and 0.5; in assay [15], 0.19 and 0.0032; in [17] it was -0.277 and -0.259. Further, the composite z-score in assay [18] is -0.803 and 0.77; in [19], -1.21 and 0.287; in [20], -0.173 and -0.115. Moreover, the z-score was -0.125 (inactive) and -0.101 (inactive) in assay [8]; 0.464 (inactive) and 0.457 (inactive) in assay [12]; -0.0252 (inactive) and -0.671 (inactive) in [13]; 0.667 (inactive) and 0.334 (inactive) in [14]; 0.305 (inactive) and 0.28 (inactive) in [16].
